ChEMBL document CHEMBL3988442, “University of Dundee, Small-Polar-MMV Screening Library” (2021)
Among all 48,000 compounds or so, about 13,000 (27%) showed an effect of 50% or more. Some of the results follow.

These molecules were tested on Wolbachia pipientis (assay: Anti-Wolbachia Cell-Based Screen). Conditions: 5 µM.
Format: functional
Set-up: scale not given: in the data most compounds retested in dose-response had high values

For `O=C1OC2(CCNCC2)CN1CC(=O)N1CCC1c1cccs1` (stereo unspecified), which “Percent Effect” value is on record?
The value was -13.03%.

With `COC(=O)CCNC(=O)c1nnn(-c2ccc(C)cc2)c1C1CC1` as the molecule, how does the “Percent Effect” value read?
Its value is 120.1%.

With `Cn1nc(C(=O)N(CC(F)(F)F)c2cccc(Cl)c2)ccc1=O` as the molecule, how does the “Percent Effect” value read?
Its value is -17.45%.

With `CC1COCCN1Cc1nc(-c2ccc(Br)s2)no1` (stereo unspecified) as the molecule, how does the “Percent Effect” value read?
Its value is 104.9%.

`O=C1COC2(CCN(c3ncccn3)CC2)CN1c1ccsc1` was tested. Which “Percent Effect” value did it give?
The value was 18.21%.

Which “Percent Effect” value does the source give for `Cc1nnc(N2CCC(CNC(=O)OC(C)(C)C)CC2)c(C#N)c1C` here?
Its value is -3.272%.

Which “Percent Effect” value does the source give for `Cn1c(C(=O)N2CCC(CC(N)=O)CC2)c(Cl)c2ccccc21` here?
Its value is -9.644%.

Which “Percent Effect” value does the source give for `COc1ccccc1OCC(=O)n1nc(C)c(C)c1C` here?
The value was -12.46%.

With `CCCNC(=O)Cc1c(C)nc2c(c1C)c(=O)[nH]n2C` as the molecule, how does the “Percent Effect” value read?
The value was -12.53%.

With `c1ccc(C2CCCN2Cc2nc(-c3cnccn3)no2)nc1` (stereo unspecified) as the molecule, how does the “Percent Effect” value read?
The value was -14.84%.

Which “Percent Effect” value does the source give for `Cc1ccc(Oc2ncccc2CNS(=O)(=O)N2CCOCC2)cn1` here?
The value was 3.348%.

`Cc1oc(NC(=O)C(C)N2CCN(C(C)(C)CO)CC2)c(C#N)c1C` (stereo unspecified) was tested. Which “Percent Effect” value did it give?
Its value is -7.519%.

How did the “Percent Effect” value turn out when `O=C(CC1CCCO1)Nc1ccc2c(ccn2CCN2CCOCC2)c1` (stereo unspecified) was run?
Its value is -5.067%.

For `O=c1[nH]c(C2CCOC2)nc2cc(F)c(F)cc12` (stereo unspecified), which “Percent Effect” value is on record?
Its value is -25.67%.

`Cc1cccc(N(CCC(N)=O)CC(=O)Nc2ccccc2)c1` was tested. Which “Percent Effect” value did it give?
Its value is 2.508%.

With `O=C(Nc1cccc(CN2CCOC2=O)c1)N1CCSCC1` as the molecule, how does the “Percent Effect” value read?
The value was 46.29%.

For `CC(C)c1nc2c(n1C)CCN(CC(=O)Nc1ccc(Cl)cn1)C2`, which “Percent Effect” value is on record?
The value was 6.553%.

Which “Percent Effect” value does the source give for `O=C(NCC1COCc2c(-c3ccncc3)nnn2C1)[C@H]1CCCO1.O=C(O)C(F)(F)F` (stereo partly specified) here?
Its value is 13.14%.

How did the “Percent Effect” value turn out when `CC(C)(C)c1oc(C(N)=O)cc1CN1CCOC(C(F)(F)F)C1` (stereo unspecified) was run?
Its value is -3.878%.

How did the “Percent Effect” value turn out when `COc1ncccc1CN1CCn2c(C(=O)N3CCCC3)cnc2C1.O=C(O)C(F)(F)F.O=C(O)C(F)(F)F` was run?
Its value is -2.628%.

With `CO[C@@H]1CCC[C@@H](N(C)C(=O)c2cc(F)ccc2F)[C@H]1O` as the molecule, how does the “Percent Effect” value read?
The value was 130.1%.

Which “Percent Effect” value does the source give for `CCOC(C)c1nc(Cn2cc(C)cn2)cs1` (stereo unspecified) here?
Its value is -10.7%.

For `CCOC(C)C(=O)N(C)C1CCN(c2ccc(OC)cc2)CC1` (stereo unspecified), which “Percent Effect” value is on record?
Its value is -2.729%.

With `Cc1ccc(N2CC[C@H]3C[C@H](C(=O)NCc4ccco4)O[C@H]3C2)nn1.O=C(O)C(F)(F)F` as the molecule, how does the “Percent Effect” value read?
Its value is 108.4%.

For `Cc1nc(CN2CCCC2c2ccsc2)nc2ccccc12` (stereo unspecified), which “Percent Effect” value is on record?
Its value is 1.892%.

For `CCc1n[nH]c(C2CN(CCCOc3cccc(C)c3)CCO2)n1` (stereo unspecified), which “Percent Effect” value is on record?
The value was 13.14%.

Which “Percent Effect” value does the source give for `CC(NC(=O)NCCOc1ccc(F)c(F)c1)c1nncn1C` (stereo unspecified) here?
Its value is 2.072%.

With `Cc1nonc1N1CCN(Cc2nc(CC3CC3)no2)CC1` as the molecule, how does the “Percent Effect” value read?
The value was -9.131%.

With `O=C(NCCC(O)c1ccoc1)Nc1cccs1` (stereo unspecified) as the molecule, how does the “Percent Effect” value read?
The value was 118.3%.

Which “Percent Effect” value does the source give for `Cn1cc(CN2CCc3c(cnc(-c4ccccc4)c3C(=O)O)C2)cn1.O=C(O)C(F)(F)F.O=C(O)C(F)(F)F` here?
Its value is -3.13%.

How did the “Percent Effect” value turn out when `COc1ccc(C2CN(c3nc(C)cc(C)n3)CCN2C(C)=O)cc1` (stereo unspecified) was run?
The value was 87.97%.

For `O=C(O)C(F)(F)F.O=C(O)[C@]12CCCN(Cc3cccs3)C[C@H]1CN(c1ncccn1)C2`, which “Percent Effect” value is on record?
The value was 1.756%.

For `COc1ccc(C(C)N2CCC(OC)CC2)cc1Cl` (stereo unspecified), which “Percent Effect” value is on record?
Its value is 17.11%.

With `COCCOc1cccc(C(=O)N2CCCC(n3ccnc3)C2)c1` (stereo unspecified) as the molecule, how does the “Percent Effect” value read?
Its value is 85.64%.

For `CCOc1ncccc1C(=O)N(C)Cc1ncc(C)c(OC)c1C`, which “Percent Effect” value is on record?
Its value is -9.581%.

How did the “Percent Effect” value turn out when `c1ccc2c(N3CCCC3Cn3cccn3)ncnc2c1` (stereo unspecified) was run?
The value was -8.877%.

For `N#Cc1ccc(CC(=O)N2CCCC(n3cccn3)C2)cc1` (stereo unspecified), which “Percent Effect” value is on record?
The value was 3.73%.

With `CCN1CCN(C(=O)c2c[nH]c(C(C)C)n2)c2ccccc21` as the molecule, how does the “Percent Effect” value read?
The value was 16.43%.

With `c1cncc(OCc2noc3c2CN(Cc2ccoc2)CC3)c1` as the molecule, how does the “Percent Effect” value read?
Its value is 7.434%.

`Fc1ccc(CN2CCC3(CC2)CN(c2ccccn2)CCO3)cc1.O=C(O)C(F)(F)F.O=C(O)C(F)(F)F` was tested. Which “Percent Effect” value did it give?
The value was -6.002%.

`O=C1CCNc2cc3c(cc2CN1Cc1ccco1)OCO3` was tested. Which “Percent Effect” value did it give?
Its value is 103.2%.

For `O=C(NCC(O)c1ccc(F)cc1F)c1cccnc1O` (stereo unspecified), which “Percent Effect” value is on record?
Its value is -11.89%.

For `CCn1nc(C)c2ncnc(N(C)C)c21`, which “Percent Effect” value is on record?
The value was 100.5%.

`O=C(c1ccc(C(F)(F)F)cc1)N1C[C@@H](CN2CCCCC2)[C@@H](CO)C1` was tested. Which “Percent Effect” value did it give?
Its value is -17.56%.

For `COc1ccc(-c2cnc(CN3CCCC3CO)o2)cc1` (stereo unspecified), which “Percent Effect” value is on record?
Its value is -7.324%.

Which “Percent Effect” value does the source give for `CC(NC(=O)NC1CCN(Cc2ccncc2)CC1)c1cccc(F)c1` (stereo unspecified) here?
The value was 10.76%.

`Cc1cc(N2CCC3(CCCN(C4CCOCC4)C3=O)C2)ccn1` (stereo unspecified) was tested. Which “Percent Effect” value did it give?
Its value is 118.2%.

How did the “Percent Effect” value turn out when `O=C1OCCC1N1CCN(c2ccc(O)cc2)CC1` (stereo unspecified) was run?
The value was 4.942%.

Which “Percent Effect” value does the source give for `CS(=O)(=O)N1CCOC2(CCCN(c3ncc(F)cn3)C2)C1` (stereo unspecified) here?
Its value is 0.4401%.

How did the “Percent Effect” value turn out when `CCC(C)(C)NC(=O)c1ccc(NC(=O)NCc2cc(C)on2)cc1` was run?
The value was -5.404%.

`Cc1ccc(NC2CCN(C(=O)CCc3ccncc3)CC2)nn1` was tested. Which “Percent Effect” value did it give?
The value was 118.5%.

Which “Percent Effect” value does the source give for `CC(CO)NCc1csc2c1CCCC2` (stereo unspecified) here?
The value was 1.325%.

Which “Percent Effect” value does the source give for `CCc1ccc(C(=O)N2CCCC3(CCCC(=O)N3C)C2)cc1` (stereo unspecified) here?
The value was 97.96%.

`O=C(O)C(F)(F)F.c1ccc(CN2CCCn3nnc(Cn4cccc4)c3C2)nc1` was tested. Which “Percent Effect” value did it give?
Its value is -7.39%.

With `CNC(=O)[C@@H]1C[C@H](N)CN1Cc1cc2cc(C)cc(C)c2[nH]c1=O` as the molecule, how does the “Percent Effect” value read?
Its value is 27.32%.

How did the “Percent Effect” value turn out when `NC(=O)c1cncc(N2CCN(Cc3ccc(F)cc3Cl)CC2)n1` was run?
Its value is -6.115%.

`Cn1cccc1C(=O)NCc1cn2c(n1)CN(S(=O)(=O)C1CC1)CC2` was tested. Which “Percent Effect” value did it give?
Its value is -2.289%.

For `CC(C)COc1ccccc1CN(C)C(=O)c1cc(=O)[nH]c(=O)[nH]1`, which “Percent Effect” value is on record?
Its value is -33.98%.

Which “Percent Effect” value does the source give for `CCn1cc(S(=O)(=O)N2CCCSc3ccccc32)cn1` here?
Its value is -3.262%.

How did the “Percent Effect” value turn out when `CN1CCn2c(-c3ccccc3)cnc2C12CCN(CC1CC1)CC2.O=C(O)C(F)(F)F.O=C(O)C(F)(F)F.O=C(O)C(F)(F)F` was run?
Its value is -7.532%.

For `CC(C)c1nn(C)c(N(C)C)c1CNC1CCC(O)CC1` (stereo unspecified), which “Percent Effect” value is on record?
Its value is 13.16%.

For `CCS(=O)(=O)N(C)C1CCN(C(=O)c2cc(C)cc(C)c2)CC1`, which “Percent Effect” value is on record?
The value was 4.174%.

With `Cc1nc2cc(C(=O)N3CCn4c(nnc4C4CC4)C3)ccc2s1` as the molecule, how does the “Percent Effect” value read?
Its value is 86.87%.

Which “Percent Effect” value does the source give for `O=C(O)C(F)(F)F.O=S(=O)(C1CC1)N1C[C@@H]2CN(Cc3cccs3)CCO[C@@H]2C1` here?
Its value is 9.308%.

With `COc1cc(N2CC3(CCN(S(C)(=O)=O)C3)C2)ncn1.O=C(O)C(F)(F)F` as the molecule, how does the “Percent Effect” value read?
Its value is -16.93%.

`CC(C)n1ccnc1C1CCCN(c2cc(C(=O)NC3CC3)ccn2)C1` (stereo unspecified) was tested. Which “Percent Effect” value did it give?
The value was 11.95%.
